From PubChem BioAssay
An excerpt weighted towards active compounds, which were near 21% of everything screened.
DT40 TDP1 CPT – growth inhibition of DT40 Tdp1-/-;hTDP1 cells with camptothecin (screen for TDP1 inhibitors). AID 686979. chicken DT40 Tdp1-/-;hTDP1 cells + 20 nM CPT, ATP luminescence, 48 h. Potency, µM (series often up to 46.2 µM), most hits filed as inhibitors. hit rate 12% among 420,000; note: nearly all actives have a fitted effect of over 55% in size
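Cell growth measured by CellTiter-Glo luminescence after a minimum 48 h, 37 C compound exposure with 20 nM CPT in Tdp1-knockout DT40 cells stably expressing hTDP1, seeded 400/well; qHTS titration format.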
VP16 counter – inhibits Gal4-VP16 luciferase reporter, ROR gamma counter-screen; Potency, µM (top dose mostly 53.6 µM), most hits filed as inhibitors; Drosophila S2 Gal4-VP16 UAS-luciferase, luminescence, 20 h; hit rate 3.5% among 310,000;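 note: Gal4-VP16 expression switched on by copper sulfate through the metallothionein promoter; nearly all actives have a fitted effect of over 50% in size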
ELG1 DNA repair – inhibitors of ELG1-dependent DNA repair in HEK293T cells; HEK293T ELG1-luciferase reporter, luminescence, 16 h; DNA damage induced by 5-fluorouridine; Potency, µM (series often up to 46.1 µM), most hits filed as inhibitors; hit rate 2.3% among 330,000; AID 504467; note: nearly all actives have a fitted effect of over 55% in size
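Reporter activity after DNA damage by 5-fluorouridine is monitored. Compound-treated cells incubate 16 hr at 37 °C, then ONE-Glo is added for 30 min before luminescence reading.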
RORgamma inh – blocks mouse ROR gamma transcriptional activity; Drosophila S2 Gal4-RORgamma UAS-luciferase reporter, 20 h; Potency, µM (titrated, usually from 53.6 µM), usual class: inhibitors; hit rate 5.4% among 310,000; AID 2551; note: nearly all actives have a fitted effect of over 60% in size
Target sequence (P51450 whole entry, looked up, the tested form may be a part): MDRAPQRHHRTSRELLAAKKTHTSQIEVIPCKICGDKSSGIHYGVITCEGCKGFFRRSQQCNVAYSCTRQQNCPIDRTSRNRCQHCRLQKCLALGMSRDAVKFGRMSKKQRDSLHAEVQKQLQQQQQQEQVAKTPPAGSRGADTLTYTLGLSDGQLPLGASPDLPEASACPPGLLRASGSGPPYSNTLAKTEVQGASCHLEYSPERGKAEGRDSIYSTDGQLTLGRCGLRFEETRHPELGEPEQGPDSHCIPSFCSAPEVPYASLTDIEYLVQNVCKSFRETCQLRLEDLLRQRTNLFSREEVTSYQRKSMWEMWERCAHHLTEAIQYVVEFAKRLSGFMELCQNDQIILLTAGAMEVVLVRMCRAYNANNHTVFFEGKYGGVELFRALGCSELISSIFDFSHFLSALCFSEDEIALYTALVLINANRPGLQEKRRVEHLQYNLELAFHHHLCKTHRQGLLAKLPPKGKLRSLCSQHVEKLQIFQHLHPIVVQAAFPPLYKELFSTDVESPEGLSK
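Drosophila S2 cells stably expressing Gal4-DBD/mouse RORγ fusion under metallothionein promoter plus UAS-luciferase; compound 1 h, then 700 uM CuSO4 induction for 20 h at ambient temperature; inhibition read as reduced luminescence.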
IL-1B inflam inh – inhibitors of inflammasome signaling (IL-1 beta secretion); hit rate 4.7% among 360,000; activity change, % at 57.5 µM; THP-1 LPS/ATP IL-1B secretion, AlphaLISA, 16 h; stronger effect = lower value; in the data active = activity change below about -50%; inconclusive = mostly about -30% to -49%
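Secreted IL-1B measured by AlphaLISA bead assay after 16 h compound exposure of THP-1 cells; compounds (final up to 57.5 uM) added 1 h before LPS (250 ng/mL) and ATP (1.25 mM) stimulation; lower signal means less secretion.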
TDP1 cell noCPT – qHTS for Inhibitors of human tyrosyl-DNA phosphodiesterase 1 (TDP1): qHTS in cells in absence of CPT. AID 686978, 2013. Potency, µM (highest dose often 46.2 µM), actives largely listed as inhibitors. hit rate 15% among 420,000. DT40 Tdp1-/- hTDP1 cells, no CPT, ATP luminescence, 48 h; note: nearly all actives have a fitted effect of over 55% in size
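Growth of hTDP1-complemented DT40 Tdp1-knockout cells is measured by ATP luminescence after at least 48 hr compound exposure at 37 °C, with DMSO substituting for the 20 nM CPT used in the parallel screen.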
Hits are given with their value; ! = not active in a repeat; [ ] = remark or other dose. Unless noted, calls come from the whole dose curve; as a rule, active = well fitted curve in the direction sought with a large enough effect; inconclusive = small, poorly fitted or top-dose-only effect, or another doubt; inactive = no such curve, though single readings can be large; an effect the other way counts as inactive or inconclusive.

Cc1nn(Cc2ccccc2Cl)c(C)c1C(=O)OCC(=O)NC1CCCC(C)C1C (stereo unspecified) was read as DT40 TDP1 CPT 21µM, VP16 counter inactive, ELG1 DNA repair inconclusive, RORgamma inh inactive, IL-1B inflam inh inactive and TDP1 cell noCPT 23µM.
Screening C=C[C@H](Cc1ccccc1)N(Cc1ccccc1)S(=O)(=O)N(Cc1ccccc1)[C@H](C=C)Cc1ccccc1 returned DT40 TDP1 CPT inconclusive, ELG1 DNA repair inconclusive, IL-1B inflam inh inactive and TDP1 cell noCPT 13µM.
For CCOC(=O)c1ccc(N2CCN(c3ccccc3F)CC2)c(NC(=O)Nc2ccc(Cl)c(Cl)c2)c1 the results were DT40 TDP1 CPT 1.3µM and TDP1 cell noCPT 1.3µM.
`Cc1ccc2c(c1)C=CC(C#N)N2C(=O)Oc1ccccc1` (stereo unspecified) gave DT40 TDP1 CPT 18.4µM, IL-1B inflam inh inconclusive and TDP1 cell noCPT 16.4µM.
Screening O=C(O)C(Cl)(Cl)Br returned VP16 counter inactive and RORgamma inh inactive.
Cc1c(C)c2c(c(C)c1OC(=O)CCC(=O)OCCO)CC[C@@](C)(CCC[C@H](C)CCC[C@H](C)CCCC(C)C)O2 was read as DT40 TDP1 CPT 11µM and TDP1 cell noCPT inconclusive.
CN(c1ccccc1)P(=O)(N1CC1)N1CC1 was read as DT40 TDP1 CPT 2.59µM, IL-1B inflam inh inactive and TDP1 cell noCPT 4.11µM.
`Cc1ccc(C(=O)Nc2cnn(-c3ccc(C(=O)N(C)Cc4n[nH]c5c4CCCC5)cc3)c2)c(C)c1` gave DT40 TDP1 CPT inactive[9.04 µM] and TDP1 cell noCPT inconclusive.
CCCCCC(O)C1C(=O)OC(C)C(O)\C=C/C=C\C=C/C=C\C=C(\C)C(O)C(O)C(O)CC(O)CC(O)CC(O)CC(O)CC1O (stereo unspecified) was read as VP16 counter inactive and RORgamma inh inactive.
COC(=O)C1=C(c2ccc(-c3ccccc3)c(F)c2)C[C@@H]2CC[C@H]1N2C(=O)NCCCOC(C)C was read as DT40 TDP1 CPT 14.6µM, ELG1 DNA repair inactive, IL-1B inflam inh inactive and TDP1 cell noCPT 13µM.
Screening Cc1cccc(N(C)S(=O)(=O)c2cc(-c3cnc(C4CC4)o3)ccc2C)c1 returned DT40 TDP1 CPT 16.4µM and TDP1 cell noCPT 23.1µM.
COc1ccc(-n2c(/C=C\c3ccccc3F)nc3ccccc3c2=O)cc1OC was read as DT40 TDP1 CPT 23.1µM and TDP1 cell noCPT 16.4µM.
Screening Cc1cc(N(C)C)ccc1N=Nc1ccc(N)cc1 returned DT40 TDP1 CPT inconclusive, IL-1B inflam inh inactive and TDP1 cell noCPT 13µM.
CCOC(=O)[C@]12Cc3c(cc(OC)c(OC)c3OC)[C@H]1N(C(C)C)C(=O)c1ccccc12 was read as DT40 TDP1 CPT 23.1µM, IL-1B inflam inh -113.5 and TDP1 cell noCPT 14.6µM.
O=C(O)C(O)(c1ccc(Cl)cc1)C1(O)CCCC1 (stereo unspecified) was read as DT40 TDP1 CPT inactive, IL-1B inflam inh inactive and TDP1 cell noCPT inactive.
Screening COCCCNC(=O)c1c(NC(=O)c2ccccc2)n(Cc2ccccc2)c2nc3ccccc3nc12 returned DT40 TDP1 CPT inconclusive, IL-1B inflam inh inactive and TDP1 cell noCPT inactive.
Cl.Cl.Cl.Cl.Cl.Cl.N.N.N.N.NNNNN.NNNNN.O.O.[Ru].[Ru].[Ru] was read as DT40 TDP1 CPT inconclusive, VP16 counter inactive, RORgamma inh inactive and TDP1 cell noCPT inconclusive.
`CCOC(=O)c1ccc(Nc2nc(C)cc(C)n2)cc1` gave DT40 TDP1 CPT inactive, VP16 counter inactive, ELG1 DNA repair inconclusive, RORgamma inh inactive, IL-1B inflam inh inactive and TDP1 cell noCPT inactive.
`COC(=O)C1=C(c2ccc(-c3ccccc3)c(F)c2)C[C@@H]2CC[C@H]1N2C(=O)NCCNC(C)=O` gave DT40 TDP1 CPT 20.6µM, ELG1 DNA repair inactive, IL-1B inflam inh inactive and TDP1 cell noCPT inconclusive.
For CC(=NCCc1c[nH]c2ccccc12)c1c(O)n(Cc2ccccc2)c(=O)[nH]c1=O the results were DT40 TDP1 CPT 7.31µM, VP16 counter inactive, ELG1 DNA repair inconclusive, RORgamma inh inactive, IL-1B inflam inh inconclusive and TDP1 cell noCPT 8.2µM.
Cc1nn(Cc2ccccc2)c(C)c1C=C1C(=O)NC(=O)NC1=O was read as DT40 TDP1 CPT inactive, VP16 counter inactive, ELG1 DNA repair inactive, RORgamma inh inactive, IL-1B inflam inh -106.1 and TDP1 cell noCPT inactive.
For CC(C)CCOC(=O)c1c(N)n(CC2CCCO2)c2nc3ccccc3nc12 (stereo unspecified) the results were DT40 TDP1 CPT inconclusive, VP16 counter inactive, ELG1 DNA repair inconclusive, RORgamma inh inactive, IL-1B inflam inh -65.1 and TDP1 cell noCPT 20.6µM.
Cc1nn(Cc2ccccc2Cl)c(C)c1C(=O)OCC(=O)N1CC(C)OC(C)C1 (stereo unspecified) was read as DT40 TDP1 CPT inactive, VP16 counter inactive, ELG1 DNA repair inactive, RORgamma inh inconclusive, IL-1B inflam inh inactive and TDP1 cell noCPT inactive.
Screening CN1CCN(c2nc3ccccc3o2)CC1 returned DT40 TDP1 CPT inactive, VP16 counter inactive, ELG1 DNA repair inconclusive, RORgamma inh inactive, IL-1B inflam inh inactive and TDP1 cell noCPT inactive.
Screening O=S(=O)(c1ccccc1C(F)(F)F)N1CCN(c2ncnc3sccc23)CC1 returned DT40 TDP1 CPT 14.6µM, ELG1 DNA repair 16.4µM, IL-1B inflam inh -62.2 and TDP1 cell noCPT 8.2µM.
COc1ccc(CNC(=O)C2CCN(c3nc(OC)nc(OC)n3)CC2)cc1 was read as DT40 TDP1 CPT inconclusive, VP16 counter inactive, ELG1 DNA repair inactive, RORgamma inh inactive, IL-1B inflam inh inactive and TDP1 cell noCPT 16.4µM.
`COc1ccccc1NC(=O)Cn1c(=O)oc2cc(S(=O)(=O)N3CCCC3)ccc21` gave DT40 TDP1 CPT inactive, VP16 counter inactive, ELG1 DNA repair inactive, RORgamma inh inactive, IL-1B inflam inh inactive and TDP1 cell noCPT inconclusive.
